# In all, about 5,500 compounds went through this assay and about 2,000 (36%) were called active. Not shown: some 18% with an inconclusive outcome. This is one part of the list. A number with no mark means an inactive call. Rule as the data show it: active = normalized growth mostly below about 0.91 (no sharp cut-off); inconclusive = no clear call, values can overlap the other calls; inactive = mostly above about 0.92.
# Assay: chemical genetic growth profiling, strain panel (AID 1159580);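 also: tested at 20 µM; growth read once vehicle control cultures reached saturation at 30 °C; 1 = growth at the plate median or of vehicle wells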
# Conditions: growth OD
smiles,measurement,setting,value
Cc1cc(O)c2c(c1O)C(=O)c1c(O)cc(C)c(O)c1C2=O,normalized growth,"S. cerevisiae deletion strains, locus YJR075W, strain HOC1, stronger effect = lower value",1.01
same,normalized growth,"S. cerevisiae deletion strains, locus YKL009W, strain mrt4, stronger effect = lower value",1.05
same,normalized growth,"S. cerevisiae deletion strains, locus YKL068W, stronger effect = lower value",0.995
same,normalized growth,"S. cerevisiae deletion strains, locus YKL085W, strain MDH1 (second series), stronger effect = lower value",1.01
same,normalized growth,"S. cerevisiae deletion strains, locus YKL085W, strain MDH1, stronger effect = lower value",1.01
same,normalized growth,"S. cerevisiae deletion strains, locus YKL160W, strain elf1, stronger effect = lower value",0.985
same,normalized growth,"S. cerevisiae deletion strains, locus YKL190W, strain CNB1, stronger effect = lower value",0.984
same,normalized growth,"S. cerevisiae deletion strains, locus YKR001C, strain vps1, stronger effect = lower value",0.971
same,normalized growth,"S. cerevisiae deletion strains, locus YKR026C, strain gcn3, stronger effect = lower value",0.979
same,normalized growth,"S. cerevisiae deletion strains, locus YKR091W, strain srl3, stronger effect = lower value",0.968
same,normalized growth,"S. cerevisiae deletion strains, locus YLL001W, strain dnm1, stronger effect = lower value",0.966
same,normalized growth,"S. cerevisiae deletion strains, locus YLL026W, stronger effect = lower value",0.988
same,normalized growth,"S. cerevisiae deletion strains, locus YLL041C, strain sdh2, stronger effect = lower value",0.981
same,normalized growth,"S. cerevisiae deletion strains, locus YLR027C, strain aat2, stronger effect = lower value",0.966
same,normalized growth,"S. cerevisiae deletion strains, locus YLR039C, strain RIC1, stronger effect = lower value",0.635 (active)
same,normalized growth,"S. cerevisiae deletion strains, locus YLR058C, strain SHM2, stronger effect = lower value",0.93
same,normalized growth,"S. cerevisiae deletion strains, locus YLR102C, strain apc9, stronger effect = lower value",0.999
same,normalized growth,"S. cerevisiae deletion strains, locus YLR113W, strain HOG1, stronger effect = lower value",1.03
same,normalized growth,"S. cerevisiae deletion strains, locus YLR221C, strain rsa3, stronger effect = lower value",0.948
same,normalized growth,"S. cerevisiae deletion strains, locus YLR258W, strain gsy2, stronger effect = lower value",0.977
same,normalized growth,"S. cerevisiae deletion strains, locus YLR262C, strain YPT6 (second series), stronger effect = lower value",0.887
same,normalized growth,"S. cerevisiae deletion strains, locus YLR262C, strain YPT6, stronger effect = lower value",0.675
same,normalized growth,"S. cerevisiae deletion strains, locus YLR268W, strain sec22, stronger effect = lower value",0.964
same,normalized growth,"S. cerevisiae deletion strains, locus YLR320W, strain mms22, stronger effect = lower value",0.965
same,normalized growth,"S. cerevisiae deletion strains, locus YLR330W, strain CHS5, stronger effect = lower value",0.956
same,normalized growth,"S. cerevisiae deletion strains, locus YLR342W, strain FKS1 (second series), stronger effect = lower value",0.981
same,normalized growth,"S. cerevisiae deletion strains, locus YLR342W, strain FKS1, stronger effect = lower value",0.98
same,normalized growth,"S. cerevisiae deletion strains, locus YLR357W, strain rsc2, stronger effect = lower value",0.976
same,normalized growth,"S. cerevisiae deletion strains, locus YLR370C, strain arc18, stronger effect = lower value",0.987
same,normalized growth,"S. cerevisiae deletion strains, locus YLR371W, strain rom2, stronger effect = lower value",1
same,normalized growth,"S. cerevisiae deletion strains, locus YLR384C, strain iki3, stronger effect = lower value",0.962
same,normalized growth,"S. cerevisiae deletion strains, locus YLR418C, strain cdc73, stronger effect = lower value",1.02
same,normalized growth,"S. cerevisiae deletion strains, locus YML016C, strain PPZ1, stronger effect = lower value",0.958
same,normalized growth,"S. cerevisiae deletion strains, locus YML032C, strain rad52, stronger effect = lower value",0.974
same,normalized growth,"S. cerevisiae deletion strains, locus YML120C, strain ndi1, stronger effect = lower value",0.912 (active)
same,normalized growth,"S. cerevisiae deletion strains, locus YML124C, strain tub3, stronger effect = lower value",0.997
same,normalized growth,"S. cerevisiae deletion strains, locus YMR058W, strain fet3, stronger effect = lower value",0.923
same,normalized growth,"S. cerevisiae deletion strains, locus YMR078C, strain ctf18, stronger effect = lower value",0.981
same,normalized growth,"S. cerevisiae deletion strains, locus YMR125W, strain sto1, stronger effect = lower value",0.99
same,normalized growth,"S. cerevisiae deletion strains, locus YMR129W, stronger effect = lower value",0.981
same,normalized growth,"S. cerevisiae deletion strains, locus YMR205C, strain PFK2, stronger effect = lower value",0.993
same,normalized growth,"S. cerevisiae deletion strains, locus YMR223W, strain ubp8, stronger effect = lower value",0.989
same,normalized growth,"S. cerevisiae deletion strains, locus YMR231W, strain pep5, stronger effect = lower value",0.959
same,normalized growth,"S. cerevisiae deletion strains, locus YMR263W, strain SAP30, stronger effect = lower value",1.01
same,normalized growth,"S. cerevisiae deletion strains, locus YMR307W, strain GAS1, stronger effect = lower value",0.778
same,normalized growth,"S. cerevisiae deletion strains, locus YNL067W, strain RPL9B, stronger effect = lower value",0.991
same,normalized growth,"S. cerevisiae deletion strains, locus YNL071W, strain lat1, stronger effect = lower value",0.984
same,normalized growth,"S. cerevisiae deletion strains, locus YNL128W, strain TEP1, stronger effect = lower value",0.96
same,normalized growth,"S. cerevisiae deletion strains, locus YNL153C, strain GIM3, stronger effect = lower value",0.965
same,normalized growth,"S. cerevisiae deletion strains, locus YNL183C, strain NPR1, stronger effect = lower value",0.951
same,normalized growth,"S. cerevisiae deletion strains, locus YNL209W, strain ssb2, stronger effect = lower value",0.969
same,normalized growth,"S. cerevisiae deletion strains, locus YNL233W, strain BNI4, stronger effect = lower value",0.982
same,normalized growth,"S. cerevisiae deletion strains, locus YNL248C, strain rpa49, stronger effect = lower value",0.95
same,normalized growth,"S. cerevisiae deletion strains, locus YNL250W, strain rad50, stronger effect = lower value",0.974
same,normalized growth,"S. cerevisiae deletion strains, locus YNL271C, strain bni1, stronger effect = lower value",0.987
same,normalized growth,"S. cerevisiae deletion strains, locus YNL298W, strain CLA4, stronger effect = lower value",0.98
same,normalized growth,"S. cerevisiae deletion strains, locus YNL307C, strain MCK1, stronger effect = lower value",1.01
same,normalized growth,"S. cerevisiae deletion strains, locus YNL322C, strain KRE1 (second series), stronger effect = lower value",0.944
same,normalized growth,"S. cerevisiae deletion strains, locus YNL322C, strain KRE1, stronger effect = lower value",0.984
same,normalized growth,"S. cerevisiae deletion strains, locus YNR049C, strain mso1, stronger effect = lower value",0.965
same,normalized growth,"S. cerevisiae deletion strains, locus YNR052C, strain pop2, stronger effect = lower value",0.98
same,normalized growth,"S. cerevisiae deletion strains, locus YOL006C, strain TOP1, stronger effect = lower value",0.491 (active)
same,normalized growth,"S. cerevisiae deletion strains, locus YOL012C, strain htz1",1.11
same,normalized growth,"S. cerevisiae deletion strains, locus YOL147C, strain pex11, stronger effect = lower value",1
same,normalized growth,"S. cerevisiae deletion strains, locus YOR001W, strain rrp6, stronger effect = lower value",0.962
same,normalized growth,"S. cerevisiae deletion strains, locus YOR061W, strain CKA2, stronger effect = lower value",0.934
same,normalized growth,"S. cerevisiae deletion strains, locus YOR069W, strain VPS5, stronger effect = lower value",0.975
same,normalized growth,"S. cerevisiae deletion strains, locus YOR070C, strain gyp1, stronger effect = lower value",0.972
same,normalized growth,"S. cerevisiae deletion strains, locus YOR080W, strain dia2, stronger effect = lower value",0.974
same,normalized growth,"S. cerevisiae deletion strains, locus YOR083W, strain WHI5, stronger effect = lower value",0.964
same,normalized growth,"S. cerevisiae deletion strains, locus YOR106W, strain vam3, stronger effect = lower value",0.937
same,normalized growth,"S. cerevisiae deletion strains, locus YOR136W, strain idh2, stronger effect = lower value",1.01
same,normalized growth,"S. cerevisiae deletion strains, locus YOR144C, strain elg1, stronger effect = lower value",0.988
same,normalized growth,"S. cerevisiae deletion strains, locus YOR184W, strain ser1, stronger effect = lower value",1.02
same,normalized growth,"S. cerevisiae deletion strains, locus YOR231W, strain MKK1, stronger effect = lower value",0.996
same,normalized growth,"S. cerevisiae deletion strains, locus YOR265W, strain rbl2, stronger effect = lower value",0.971
same,normalized growth,"S. cerevisiae deletion strains, locus YOR270C, strain vph1, stronger effect = lower value",0.841
same,normalized growth,"S. cerevisiae deletion strains, locus YOR290C, strain snf2, stronger effect = lower value",0.914
same,normalized growth,"S. cerevisiae deletion strains, locus YOR316C, strain cot1, stronger effect = lower value",0.997
same,normalized growth,"S. cerevisiae deletion strains, locus YPL051W, strain arl3, stronger effect = lower value",0.953
same,normalized growth,"S. cerevisiae deletion strains, locus YPL055C, strain LGE1, stronger effect = lower value",1.01
same,normalized growth,"S. cerevisiae deletion strains, locus YPL078C, strain atp4, stronger effect = lower value",0.982
same,normalized growth,"S. cerevisiae deletion strains, locus YPL106C, strain sse1, stronger effect = lower value",0.953
same,normalized growth,"S. cerevisiae deletion strains, locus YPL240C, strain hsp82, stronger effect = lower value",0.98
same,normalized growth,"S. cerevisiae deletion strains, locus YPL241C, strain CIN2, stronger effect = lower value",0.995
same,normalized growth,"S. cerevisiae deletion strains, locus YPL256C, strain CLN2, stronger effect = lower value",0.993
same,normalized growth,"S. cerevisiae deletion strains, locus YPR119W, strain clb2, stronger effect = lower value",0.986
same,normalized growth,"S. cerevisiae deletion strains, locus YPR141C, strain kar3, stronger effect = lower value",0.978
same,normalized growth,"S. cerevisiae deletion strains, locus YPR163C, strain tif3, stronger effect = lower value",1
same,normalized growth,"S. cerevisiae deletion strains, locus YPR167C, strain met16, stronger effect = lower value",0.989
same,normalized growth,"S. cerevisiae deletion strains, strain wtn01, stronger effect = lower value",0.998
same,normalized growth,"S. cerevisiae strains, strain wild type, stronger effect = lower value",0.989
